# HP1b chromo inh – blocks HP1-beta chromodomain binding to methylated histone tails | P83916 | AlphaScreen HP1-beta / biotin-H3K9me3 peptide binding | Potency, µM (top dose mostly 114 µM), inactives show at the highest dose activity change, negative = inhibition, usual class: inhibitors | 390,000 tested, 0.56% active | AID 540317; also: nearly all actives have a fitted effect of over 70% in size
#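 Compound inhibition of the preformed complex between 50 nM HP1-beta and 50 nM biotinylated H3K9me3 peptide was read by AlphaScreen. Buffer was PBS pH 7.4 with 0.01% Tween-20. Incubations ran 30 min at room temperature, with 10 ug/mL donor/acceptor beads.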
# JMJD2A Tudor – JMJD2A Tudor domain (human) inhibition | O75164 | AlphaScreen JMJD2A-Tudor / H3K4me3 peptide binding | Potency, µM (series often up to 114 µM), for the others: top-dose activity change, negative = inhibition, actives largely listed as inhibitors | 390,000 tested, 4.4% active | AID 504339; also: % is scaled to controls: 0 for no effect and ±100 for the full control effect; nearly all actives have a fitted effect of over 50% in size
# L3MBTL1 block – blocks human L3MBTL1. Potency, µM (titrated, usually from 57.1 µM), for inactives: top-dose activity, negative = inhibition, actives largely listed as inhibitors. 230,000 tested, 0.66% active. AlphaScreen L3MBTL1–H3K9me1 peptide binding. AID 485360; also: % is scaled to controls: 0 for no effect and ±100 for the full control effect; nearly all actives have a fitted effect of over 60% in size
# Target sequence (Q9Y468 whole entry, looked up): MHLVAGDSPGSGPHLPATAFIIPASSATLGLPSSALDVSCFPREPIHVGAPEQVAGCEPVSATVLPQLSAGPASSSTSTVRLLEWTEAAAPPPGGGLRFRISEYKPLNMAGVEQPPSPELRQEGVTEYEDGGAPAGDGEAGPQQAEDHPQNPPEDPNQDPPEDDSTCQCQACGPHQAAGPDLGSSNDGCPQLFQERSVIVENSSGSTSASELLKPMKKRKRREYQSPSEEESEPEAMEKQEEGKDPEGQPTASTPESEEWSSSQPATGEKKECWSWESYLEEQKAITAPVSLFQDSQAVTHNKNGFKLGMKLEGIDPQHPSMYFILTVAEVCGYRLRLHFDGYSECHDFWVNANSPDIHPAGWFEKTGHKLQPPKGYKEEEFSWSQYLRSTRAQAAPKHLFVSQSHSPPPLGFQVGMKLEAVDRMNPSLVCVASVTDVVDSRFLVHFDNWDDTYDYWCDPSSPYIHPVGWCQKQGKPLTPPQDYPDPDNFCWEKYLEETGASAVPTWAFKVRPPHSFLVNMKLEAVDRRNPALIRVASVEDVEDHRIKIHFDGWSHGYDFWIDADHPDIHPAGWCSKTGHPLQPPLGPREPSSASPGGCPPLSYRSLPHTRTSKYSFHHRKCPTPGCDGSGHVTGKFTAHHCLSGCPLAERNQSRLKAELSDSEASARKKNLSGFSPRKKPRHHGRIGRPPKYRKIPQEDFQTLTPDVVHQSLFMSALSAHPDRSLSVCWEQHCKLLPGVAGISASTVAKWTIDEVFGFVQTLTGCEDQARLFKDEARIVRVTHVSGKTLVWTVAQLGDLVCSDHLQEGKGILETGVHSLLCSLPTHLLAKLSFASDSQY
#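 AlphaScreen proximity signal between nickel-chelate acceptor and streptavidin donor beads (final 10 ug/mL) reports binding of 50 nM L3MBTL1 to 75 nM biotin-H3 K9me1 peptide; complex incubated with compounds 30 min at room temperature; cefsulodin titration as control.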
# G9a block – inhibitors of human histone lysine methyltransferase G9a; Q96KQ7; G9a H3K9 monomethylation, AlphaScreen, 2 h; Potency, µM (titrated, usually from 102 µM), inactives show at the top dose activity, negative = inhibition, hits mostly inhibitors; 350,000 tested, 8.8% active; also: % is scaled to controls: 0 for no effect and ±100 for the full control effect; nearly all actives have a fitted effect of over 75% in size
#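 Using a bead-based AlphaScreen, monomethylated H3K9 product from 2 h room-temperature reactions (G9a 20 nM, peptide 500 nM, SAM 20 uM) was detected with 0.5 ug/mL rabbit anti-H3K9me1 antibody.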
# Sfp PPTase inh – inhibitors of Bacillus subtilis Sfp phosphopantetheinyl transferase | Q9F4F7 | Biochemical Sfp PPTase activity, qHTS | Potency, µM, without a hit: largest response in the series, negative = inhibition, usual class: inhibitors | 310,000 tested, 3.5% active | AID 1490;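 also: the enzyme is Sfp with the accession as filed and its product quenches rhodamine fluorescence; 0% = enzyme reaction without inhibitor and -100% = no enzyme wells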
#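 Fluorescence-quenching assay with 15 nM Sfp, 5 uM rhodamine-CoA and 12.5 uM BHQ-2-labelled ybbR peptide in pH 7.6 Hepes/MgCl2 buffer. Enzyme was pre-incubated with compound for 15 min at room temperature. Rate was taken from the 30-min fluorescence change (525/598 nm).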
# BAZ2B inh – BAZ2B (human) inhibition. AID 504333. Q9UIF8. AlphaScreen BAZ2B-H3K14Ac peptide displacement. 360,000 tested, 4.4% active. Potency, µM (highest dose often 114 µM), inactives show at the highest dose activity change, negative = inhibition, usual class: inhibitors; also: % is scaled to controls: 0 for no effect and ±100 for the full control effect; nearly all actives have a fitted effect of over 60% in size
#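 Compounds, titrated to a top concentration of 110 uM, were incubated 30 min at room temperature with preformed BAZ2B/acetyl-K14 H3 peptide complex (50 nM each). Proximity signal was measured by AlphaScreen after 20 min with beads.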
# Active calls of the source: *; u = inconclusive; x = not tested or not shown; ! = a repeat was not active; [ ] = another dose, or the depositor's remark. Sampled rows, rich in hits. Any-hit rate of the full collection: about 12%. Calls follow the shape of the dose curve; as a rule, active = well fitted curve in the direction sought with a large enough effect; inconclusive = small, poorly fitted or top-dose-only effect, or another doubt; inactive = no such curve, though single readings can be large; an effect the other way counts as inactive or inconclusive. Potency is read from the fitted curve at half-maximal effect.
SMILES,HP1b chromo inh,JMJD2A Tudor,L3MBTL1 block,G9a block,Sfp PPTase inh,BAZ2B inh
Cn1c(CCNC(=O)c2ccccc2Cl)n[nH]c1=S,9%,45µM*,15%,-18%[12.7 µM],2%,4%
CC1=C(C(=O)Nc2ccccc2)C(c2ccncc2)C(C#N)=C(SCC(=O)NC(C)C)N1 (stereo not drawn),33%,-7%,41%,11µM*,u,6%
Cc1cccc(CSc2nnc(-c3ccco3)o2)c1,58%,31%,43%[11.4 µM],51%,28µM*,-6%
CC[C@@H](c1ccccc1)n1c(=O)n2n(c1=O)[C@H]1[C@H](O)[C@H]3O[C@@H]3/C(=N/OCc3ccccc3)[C@@H]1CC2,x,x,x,x,1%,x
COc1ccc(-c2nn3c(-c4cc(C)[nH]n4)nnc3s2)cc1,22%[57 µM],-2%[57.1 µM],x,x,x,x
O=C1NC(c2ccccc2)=C(c2ccc3ccccc3n2)C(c2ccccc2)N1 (stereo not drawn),11%,u,-7%,-25%,-20%,-38%
Cc1ccc(-n2c(=O)c3sccc3n(CC(=O)NCc3ccco3)c2=O)cc1,20%,-12%,-7%,79µM*,-5%,14%
COCCSc1ccccc1C(=O)Nc1ccccc1C(C)C,18%,-17%,-3%,5µM*,18µM*,-20%
Nc1nc2c(nc(Br)n2C2CC(O)C(CO)O2)c(=O)[nH]1 (stereo not drawn),x,x,x,x,17%,x
O=C(CCc1ccccc1)NC(c1cccs1)c1cc(Cl)c2cccnc2c1O (stereo not drawn),31%,-21%,0%,u,20%,-18%
CC[N+](CC)(CC#Cc1ccccc1)CC(=O)c1ccc(Cl)cc1,11%,-23%,6%,7.1µM*,1%,-7%
N#Cc1ccc(CC(C(=O)O)N2Cc3ccccc3C2=O)cc1 (stereo not drawn),30%,-2%,x,-3%,-4%,-13%
CCN(C(=O)Cn1c(=O)oc2cc(S(=O)(=O)N3CCCCC3)ccc21)c1ccccc1,13%,-16%,x,4%[59 µM],x,2%
O=[N+]([O-])c1cccnc1-n1cnc2ccccc21,21%,-6%,3%,45µM*,10µM*,-11%
Cc1ccc(C(=O)N2C3=C(CCCC3)C(=O)NC23CCCCC3)cc1,25%,-18%[57.1 µM],x,5%,1%,u
COc1ccc(Cl)cc1NC(=O)CSc1nnc(Cc2cccn2C)n1-c1ccc(F)cc1,-19%,u,-17%,45µM*,6%,u
CC(C)(C)C(=O)NC(=S)Nc1cc(C(=O)O)ccc1Cl,67%,-7%[11.4 µM],1%,-1%[12.7 µM],5%,-1%
COc1cc(Cl)c(NS(=O)(=O)c2cc3[nH]c(=O)c(=O)[nH]c3cc2C)c(OC)c1,22%,-13%,-4%,12%[59 µM],9%,u
COc1ccc(/C=C/C(=O)Nc2nc(N)n(-c3ccccc3)n2)cc1,36%,-19%,-7%,22%[59 µM],22%,50µM*
COc1cccc(C(=O)NC(=S)Nc2ccc3oc(=O)ccc3c2)c1,17%,-26%,3%,40µM*,-27%,3%
NS(=O)(=O)c1ccc(N/N=C/c2cn(-c3ccccc3)nc2-c2cccs2)cc1,-3%,u,-6%,10µM*,10%,3%
Cc1cc(C)cc(NC(=O)Cn2c(=O)n(-c3ccc(C)c(C)c3)c(=O)c3oc4ccccc4c32)c1,3%,-31%,x,-9%[59 µM],x,-9%
c1cn(C23CC4CC(CC(C4)C2)C3)cn1,18%,-14%,-3%,4%[12.7 µM],17%,2%
O=C(Nc1ccc(NC(=O)c2cc([N+](=O)[O-])ccc2N2CCOCC2)cc1)c1cccs1,19%,-22%,-2%,28µM*,-2%,-27%
Cc1cc(C)c2c(N)c(C(=O)c3ccccc3)oc2n1,41%,-14%,x,u,u,11%
SMILES,HP1b chromo inh,JMJD2A Tudor,L3MBTL1 block,G9a block,Sfp PPTase inh,BAZ2B inh
NC(=O)C[n+]1cccc(C(=O)Nc2ccccc2)c1,-5%,-8%,-5%,50µM*,-2%,-30%
COc1cc(OC)c(NC(=O)CSc2nc3ccncc3[nH]2)cc1Cl,63%,-23%,-3%,0%[59 µM],x,-13%
COc1ccc(CN2CCOCC2)cc1OC,36%,-3%,x,10%,6%,-32%
S=C(NCc1ccco1)Nc1ccc(Oc2ccccc2)cc1,u,-23%,-24%,x,20µM*,u
CCCN(Cc1ccccc1)C(=S)Nc1cccc(C(F)(F)F)c1,60%,9%,23%,19%[59 µM],14%,0%
CCCn1c(-c2ccc(F)cc2)nc2c(NCCN(CC)CC)nc(C)nc21,x,x,x,x,1%,x
Cc1nn(C(C)C(=O)NC(C)CCc2ccccc2)c(=O)c2cc3occc3n12 (stereo not drawn),33%,-11%,x,4%,6%,9%
COc1ccc(N2CCN(C(CNS(=O)(=O)c3ccccc3)c3ccccc3)CC2)cc1 (stereo not drawn),u,16µM*,x,14µM*,3%,25µM*
NC(=O)c1cc2ccncc2c2ccccc12,36%,-8%,x,16%[0.501 µM],16%,-1%
Cc1ccc(-c2nc(CS(=O)CC(=O)N3CCN(c4ccc(F)cc4)CC3)c(C)o2)cc1 (stereo not drawn),47%,u,x,14µM*!,4%,28µM*!
COCCCNc1c2c3c(cccc3[nH]c1=O)C(=O)c1ccccc1-2,76%,17%,x,-11%,79µM*,6%
COc1ccc(OC)c(NC(=O)CSc2nc3ccccc3c(=O)n2CCNC(C)=O)c1,27%,-4%,u,-19%[59 µM],-6%,3%
CCOc1cc(C2C(C(=O)Nc3ccccc3)=C(C)Nc3ncnn32)cc(Br)c1O (stereo not drawn),12%[57 µM],u,x,10µM*,x,79µM*
O=C1c2ccccc2C(=O)N1CCC(c1ccc(F)cc1)c1ccco1 (stereo not drawn),32%,-4%,-4%,u,14µM*,0%
O=C(/C=C/c1ccc2c(c1)OCO2)c1cccs1,x,x,x,x,71µM*,x
FC(F)(F)c1ccccc1-n1ccnc1,24%,-6%,2%,-1%[59 µM],21%,11%
